Molecules are shown by their SMILES. About 13,000 (27%) of roughly 48,000 compounds showed an effect of 50% or more. This is one part of the list.

The subject of this assay is Wolbachia pipientis. The assay is described as follows: Anti-Wolbachia Cell-Based Screen. The format is functional. On the set-up: scale not given: in the data most compounds retested in dose-response had high values. As to conditions: 5 µM.
As to `COc1ccc2nc(O)c(CN(C)Cc3ncc[nH]3)cc2c1`, the “Percent Effect” value is given as -3.339%.
The result for `CCc1cc(C(C)Nc2nc(-c3cccnc3)nc3c2CNC3)on1` (stereo not drawn) reads -7.07%.
The result for `COCCCC1(CO)CCCN(Cc2nccs2)C1` (stereo not drawn) reads 3.777%.
With `CCC(C)NC(=O)N1CCCn2cnc(CO)c2C1` (stereo not drawn) the figure was -12.35%; with `CN(C)CC1(O)CCN(C(=O)Cc2ccc3c(c2)CCC3)C1` (stereo not drawn), 113.1%.
Take `CN(C)CCCn1ccnc1C1CCCN(c2cc(N)ncn2)C1` (stereo not drawn): the “Percent Effect” value is reported as -5.782%.
In the case of `CCC[C@@H]1CN(C(=O)c2cc(-c3cccs3)n(C)n2)C[C@H]1N(C)C`, the “Percent Effect” value amounted to 95.7%.
`CN(C)c1cc2c(nn1)CCN(C(=O)c1cc3c(s1)CCC3)C2`: the “Percent Effect” value came out at 9.509%.
The result for `COCCCN(C)C(=O)c1nnn(-c2ccccc2Cl)c1C` reads -5.685%; that for `COc1ccccc1N1CCN(C(=O)CSC(C)C)C(C)C1` (stereo not drawn), -5.211%; that for `COCC(NC(=O)NCc1sccc1C)c1ccco1` (stereo not drawn), -5.912%.
The result for `N#CCCN(CC1CCOC1)Cn1ccc(-c2cccs2)n1` (stereo not drawn) reads -0.2132%.
The result for `CC(=O)NCC(=O)N1CCc2nc(-c3ccccc3)nc(C)c2CC1` reads -15.18%; that for `c1cc(-c2noc(CN3CCn4c(nnc4C4CC4)C3)n2)co1`, -9.374%; that for `COCC1CN(Cc2ccoc2)Cc2cn(C)nc21` (stereo not drawn), 2.216%.
Regarding `COc1cc(N2CC[C@@H]3O[C@@H](c4ccnc(C)n4)C[C@H]3C2)ncn1`, the “Percent Effect” value amounted to -12.7%.
With `Cn1nccc1C(=O)N1CCCC1c1ccc(C(=O)N2CCOCC2)s1` (stereo not drawn) the figure was -16.33%.
The result for `Cc1nc2c(N3CCC(O)(Cn4ccnc4)CC3)ncnc2o1` reads 2.472%.
With `N[C@H]1CC[C@@H](Nc2nccc(CCC(F)(F)F)n2)CC1` the figure was 2.361%; with `COC(=O)N1CCC(NC(=O)CC(C)CCc2ccccc2)CC1` (stereo not drawn), 12.69%; with `COCc1c(C(=O)N2CCCC(C(=O)c3nccn3C)C2)noc1C` (stereo not drawn), -5.481%.
With `Cc1noc(C)c1CN1CCCC1c1nc(-c2ccccc2)no1` (stereo not drawn), the “Percent Effect” value came out at -6.071%.
With `Cc1ccc(CNC(=O)Nc2nnc(C(C)C)s2)n1C` the figure was -5.821%; with `O=C(c1ncoc1C1CCCO1)N1CCC2(CCCCC2)CC1` (stereo not drawn), -6.426%; with `O=c1cc(CNCc2ccc3c(c2)OCO3)nc2ccc(Br)cn12`, 115.5%.
Consider `COc1ccccc1-c1cc(NC(=O)COCC2CC2)[nH]n1`, for which the “Percent Effect” value is listed as 4.73%.
Regarding `CCC(C)CS(=O)(=O)NC(=O)C1CCC1` (stereo not drawn), the “Percent Effect” value is listed as 4.874%.
The result for `Cc1ccc(CN2CCC[C@@H]3CN(C(=O)c4ccco4)C[C@@H]32)o1.O=C(O)C(F)(F)F` reads -0.1922%; that for `CC(C)n1c2ccccc2c2c1cc(C(=O)NC1CC1)n2C(=O)N(C)C`, 111.7%.
With `c1ccc(-c2cnc(CNC3CCCN(c4cccnn4)C3)o2)cc1` (stereo not drawn) the figure was -8.343%; with `Cc1nn(C)cc1-c1cc(C(=O)NCC(C)(C)c2cccc(F)c2)n[nH]1`, 113.6%.
As for `O=C(NCc1cnc2n1CCN(Cc1ccoc1)C2)c1ccno1.O=C(O)C(F)(F)F`, the “Percent Effect” value was 0.5733%.
With `COc1ccc(Cl)cc1NC(=O)N(C)CC(O)COCCOC(C)C` (stereo not drawn) the figure was -8.214%; with `COc1ccsc1C(=O)Nc1cc(Br)c(=O)n(C)c1`, -2.156%.
With `CCNC(=O)[C@@H]1C[C@@H](N)CN1C(=O)Cc1cc(C)ccc1C` the figure was -80.39%; with `CN(C(=O)c1ccc(C#N)cc1)C1CCN(c2ccccn2)CC1`, 4.986%; with `O=C(c1ccoc1)N1CCC(Nc2cccnn2)CC1`, 90.61%.
The result for `Cn1nc2c(cc1=O)CN(Cc1nc(C(C)(C)C)no1)CC2` reads 5.069%; that for `CC(C(=O)NCc1ccc(N2CCCC2)nc1)n1cncn1` (stereo not drawn), 95.49%; that for `CNC(=O)N1C[C@H]2CC[C@@]3(N=C(c4ccccc4)NC3=O)[C@H]2C1`, -7.438%.
In the case of `CC(C)(C)c1nnc(NCc2ccc(F)cc2)o1`, the “Percent Effect” value is given as -7.164%.
The result for `C=C(C)CN(CC)C(=O)Nc1ccccc1CN(C)C(C)=O` reads 4.408%; that for `CC(C)n1nc2c(cc1=O)CN(Cc1ccc(-n3cccn3)cc1)CC2`, 0.8403%.
The result for `Cl.O=C(NC[C@@]1(COc2cnccn2)C[C@@H](O)[C@@H](O)C1)C1CCOCC1` reads -6.345%; that for `CNC(=O)c1cccnc1N1CCN(Cc2ccccc2)C(CCO)C1` (stereo not drawn), -3.747%.
With `O=C(CO)N1CCCn2nnc(Cn3cccn3)c2C1` the figure was -5.05%; with `Cc1ccc2c(c1C)OCC2NCc1cccc(C#N)c1` (stereo not drawn), -16%; with `Cc1nn(C)c(N(C)C)c1CNCc1cccnc1`, 7.028%.
Regarding `COCCN1CCC(Cc2cncc(-c3ccc(C(=O)O)cc3)n2)C1` (stereo not drawn), the “Percent Effect” value was -8.312%.
With `Cc1ccc(N2CCC3(CC2)CCN(C2CCOC2)CC3)nn1.O=C(O)C(F)(F)F` (stereo not drawn) the figure was -7.269%.
With `O=C(N1CCCC1)N1CCC2(CC(=O)N(c3ccc4c(c3)OCO4)C2)C1` (stereo not drawn) the figure was -19.45%; with `Cn1cc(C(=O)Nc2cccc(-c3ccc4c(c3)CCO4)n2)ccc1=O`, 14%; with `O=C(c1ccc[nH]1)N1CCc2nnc(Cn3cccc3)n2CC1`, 104.6%.
The result for `Cc1cnc2n(c1=O)CC(C(=O)NC1CC1)CS2` (stereo not drawn) reads -10.47%.
With `CN(Cc1ccc(F)cc1F)CC(C)(CO)CO`, the “Percent Effect” value is -8.016%.
The result for `COc1cc(CNC(=O)Nc2nncs2)ccc1O` reads -8.608%.
The result for `Cc1occc1C(=O)N1CCCC2(CCN(c3ccccc3)C2=O)C1` (stereo not drawn) reads 4.886%; that for `CNCc1cc(F)ccc1Oc1ccc(Cl)cc1`, 118.2%; that for `CCc1ccc2nc(C)cc(C(=O)N[C@@H]3CNC[C@H]3O)c2c1`, -12.87%.
The result for `Cc1cnn(CC2CCCN2C(=O)c2n[nH]c(=O)c3ccccc23)c1` (stereo not drawn) reads 115%; that for `Cc1cc(-n2cncn2)n2ncnc2n1`, 116%; that for `NC(CC1CCCC1)c1ccc(Oc2ccccc2)cc1` (stereo not drawn), -4.539%.
Take `Cc1ccc2c(c1)CN(C(=O)c1cccs1)C(CN(C)C)CO2` (stereo not drawn): the “Percent Effect” value was 64.15%.
The result for `CCC[C@]12CN3C[C@](CCC)(CN(C1)C3c1[nH]c(=O)[nH]c(=O)c1C)C2=O` (stereo partly drawn) reads 113.9%; that for `Cc1nccc(C2CN(C(=O)c3cncnc3)C2)n1`, 123.7%; that for `c1ccc2oc(N3CCn4c(nnc4C4CC4)C3)nc2c1`, -3.429%.
The result for `O=C(c1cnc(NCC2CCCO2)c(Cl)c1)N1CCCCC1` (stereo not drawn) reads 21.16%.
With `O=C(Cc1ccccn1)N1C[C@@H](Oc2cccnc2)[C@H]2OCCC[C@H]21` the figure was 93.72%.
For the compound `CCNc1nnc(SCC(=O)N2CCN(Cc3ccc(Cl)s3)CC2)s1`, the “Percent Effect” value is -3.982%.
The result for `CC(C)CC(CCO)CNC(=O)N1CCC1(C)C` (stereo not drawn) reads -13.05%.
For `CCS(=O)(=O)c1ccc(N2CCC(NC(=O)c3cnn(C)c3)CC2)cc1`, the “Percent Effect” value came to 0.7528%.
With `O=C(c1ccn(-c2ccc(F)cc2)n1)N(CCO)Cc1cccnc1` the figure was 6.446%.
With `C/N=C1\c2cc3cc(OC)ccc3n2CCN1C.Cl` the figure was 97.02%; with `CC(C)Cc1cc(C(=O)NC(C)(CO)CO)n(C)n1`, 11.8%.
The result for `CN(C)CCN1C[C@@H]2CN(S(=O)(=O)c3cccs3)C[C@@H]2C1=O.O=C(O)C(F)(F)F` reads -17.1%; that for `CSc1ccccc1CC1CCCS(=O)(=O)C1` (stereo not drawn), -14.28%; that for `c1cnc2c(C3CCN(Cc4ccsc4)CC3)n[nH]c2n1`, -13.91%.
On to `Cn1nccc1CCC(=O)N1CCCC(Cc2cccnc2)C1` (stereo not drawn), for which the “Percent Effect” value stood at 92.49%.
The result for `Cc1cc(C)nc(Nc2cc(C)nc(C3CCN(C(=O)CO)C3)n2)n1` (stereo not drawn) reads 114%.
The result for `CNC(=O)c1cccnc1N1CCN(C/C=C/c2ccccc2)CC1` reads 6.453%; that for `CCN(CC)Cc1cnc2n1CCN(C1CCOC1)CC2` (stereo not drawn), -1.376%; that for `Nc1cc2c(nn1)CCN(C(=O)c1cccnc1Oc1ccccc1)C2`, -19.15%.
With `OCCN(Cc1nc(-c2ccc3c(c2)OCO3)no1)CC1CC1` the figure was -12.91%; with `COC(=O)c1ccc(N2CCC(c3ccccc3)CC2)nn1`, -9.28%; with `COc1cc(N2C[C@@H]3COC[C@]3(C(=O)NC3CC(F)(F)C3)C2)ncn1.O=C(O)C(F)(F)F`, 12.94%.
As for `COc1cccc(CN2CCCC2c2ccc[nH]2)c1` (stereo not drawn), the “Percent Effect” value was found to be 13.97%.
Turning to `O=C(c1ccccc1)N1CCCC(Nc2ccc(F)cc2)C1` (stereo not drawn), the “Percent Effect” value is reported as -11.95%.
The result for `Cc1occc1CNC(=O)C1(C)CCCN1C(=O)c1ccccc1` (stereo not drawn) reads -1.558%.
The result for `Cc1noc(CN(Cc2cccs2)C2CCS(=O)(=O)C2)n1` (stereo not drawn) reads 99.33%; that for `CC(C(=O)N1CCC(c2[nH]ncc2-c2ccccc2)CC1)n1cncn1` (stereo not drawn), 96.41%; that for `O=C(c1cccnc1N1CCCC1)N1CCOC(c2ccccc2)C1` (stereo not drawn), 5.885%.
With `CSCCC(=O)N1CCCN(Cc2cnn(C(C)C)c2)CC1` the figure was 82.47%.
As to `Cc1ncc(CNCC(=O)NC2CCCCC2)n1-c1ccccc1`, the “Percent Effect” value was -6.194%.

(Values after ChEMBL document CHEMBL3988442, “University of Dundee, Small-Polar-MMV Screening Library” (2021).)
